The nature of assay [1]: APR_HepG2_CellCycleArrest_24hr: Apredica 24-hour HepG2 Assay for Cell Cycle Arrest (AID 2282905).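 Further: cell cycle arrest scored as ratio of 2N to 4N nuclear DNA content.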 The settings on record: imaging, actives raise or lower the signal. Summed up: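 Cell cycle arrest is scored from nuclear DNA content measured by high-content imaging of Hoechst 33342-stained HepG2 cells following 24-hour treatment at ten concentrations up to 200 uM, with DMSO as baseline.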

A short description of assay [2]: APR_HepG2_NuclearSize_24hr: Apredica 24-hour HepG2 Assay for Nuclear Size (AID 2282907). The settings on record: high-content imaging, actives raise or lower the signal. In short, it runs like this:
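Compounds in DMSO (final 0.5%) were added to human HepG2 hepatoma cells at ten concentrations up to 200 uM for 24 hr. Fixed nuclei were stained with Hoechst 33342, and nuclear diameter was quantified from automated images.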

Assay [3] is described as follows: APR_HepG2_CellLoss_24hr: Apredica 24-hour HepG2 Assay for Cell Loss (AID 2282908).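 On AC50: fit in both directions so a hit may be cell loss or gain.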 The settings on record: high-content imaging. In short, it runs like this: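 Cell number is quantified by fluorescence imaging of Hoechst 33342-stained nuclei following dosing at 0.39–200 uM in 0.5% DMSO. Curves are fitted in both directions from the DMSO baseline.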
Assay [4] can be described thus: APR_HepG2_MicrotubuleCSK_24hr: Apredica 24-hour HepG2 Assay for Microtubule CSK Stabilty (AID 2282909). The settings on record: HepG2 microtubule cytoskeleton imaging, actives raise or lower the signal. In short, it runs like this: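 Steps: dose HepG2 for 24 h (0.39–200 uM, 0.5% DMSO); fix 30 min in 3.7% formaldehyde at room temperature; permeabilize; stain alpha-tubulin 60 min; image microtubule cytoskeleton at 20x. Signal change fitted in both directions relative to DMSO.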

Assay [5] is described as follows: APR_HepG2_MitoticArrest_24hr: Apredica 24-hour HepG2 Assay for Mitotic Arrest (AID 2282910). The settings on record: high-content imaging, actives raise or lower the signal. Summed up: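 HepG2 human liver cells were exposed to compounds at 0.39–200 uM (10 concentrations, duplicate) in 0.5% v/v DMSO for 24 hr, then fixed and immunostained for phospho-histone H3 with Hoechst 33342. Mitotic arrest came from HCS fluorescent imaging, fitted bidirectionally against DMSO.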

The nature of assay [6]: APR_HepG2_MitoMembPot_24hr: Apredica 24-hour HepG2 Assay for Mitochondrial Membrane Potential (AID 2282911). The conditions noted are these: imaging, actives raise or lower the signal. In short, it runs like this: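 HepG2 cells exposed 24 h to 0.39–200 uM compounds in duplicate, 0.5% v/v DMSO final. MitoTracker Red CMXRos 250 nM loaded 30 min before formaldehyde fixation; high-content imaging at 20x, bidirectional fit versus DMSO.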

Assay [7] is described as follows: APR_HepG2_MitoMass_24hr: Apredica 24-hour HepG2 Assay for Mitochondrial Mass (AID 2282912). The conditions noted are these: high-content imaging, actives raise or lower the signal. In short, it runs like this: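 The liver line HepG2 was dosed in duplicate across a 0.39–200 uM series, with final DMSO held at 0.5% v/v, and harvested at 24 hr. High-content imaging measured mitochondrial dye staining.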

A short description of assay [8]: APR_HepG2_CellCycleArrest_72hr: Apredica 72-hour HepG2 Assay for Cell Cycle Arrest (AID 2282914). The settings on record: high-content imaging, actives raise or lower the signal. Summed up: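 HepG2 cells exposed 72 h in duplicate to 0.39–200 uM compound, 0.5% DMSO final. Formaldehyde-fixed, Hoechst 33342-stained nuclei imaged at 20x, six fields per well; DNA content per valid cell quantified by cell-cycle image analysis, bidirectional fit versus DMSO.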

The nature of assay [9]: APR_HepG2_CellLoss_72hr: Apredica 72-hour HepG2 Assay for Cell Loss (AID 2282915). The settings on record: high-content imaging. Summed up:
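HepG2 cells were exposed for 72 hr to compounds at 0.39–200 uM (ten concentrations, duplicate) in 0.5% v/v final DMSO. Nuclei were stained with Hoechst 33342 after 3.7% formaldehyde fixation, imaged at 20x, and counted; fits bidirectional versus DMSO.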

The nature of assay [10]: APR_HepG2_P-H2AX_72hr: Apredica 72-hour HepG2 Assay for H2AX Phosphorylation (AID 2282916).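 Further: phospho-histone H2A.x immunostain intensity per cell marking DNA damage.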 The conditions noted are these: imaging, actives raise or lower the signal. Summed up: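 Following 72 hr treatment with 0.39–200 uM compound, HepG2 cells were formaldehyde-fixed, permeabilized and stained for phospho-H2A.x; signal was measured by high-content imaging and fitted bidirectionally against DMSO controls.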

A short description of assay [11]: APR_HepG2_MitoMembPot_72hr: Apredica 72-hour HepG2 Assay for Mitochondrial Membrane Potential (AID 2282917). The settings on record: imaging, actives raise or lower the signal. In short, it runs like this:
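HepG2 cells exposed 72 h to compounds at 0.39–200 uM (0.5% v/v DMSO, duplicates); MitoTracker Red CMXRos 250 nM loaded 30 min before 3.7% formaldehyde fixation, imaged by HCS fluorescence. Bidirectional fit versus DMSO.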

A short description of assay [12]: APR_HepG2_MitoticArrest_72hr: Apredica 72-hour HepG2 Assay for Mitotic Arrest (AID 2282918). The conditions noted are these: high-content imaging, actives raise or lower the signal. In short, it runs like this:
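HepG2 cells treated 72 h at 0.39–200 uM, 0.5% DMSO final; formaldehyde-fixed, stained with Hoechst 33342 and phospho-histone H3 antibody, imaged by high-content fluorescence; bidirectional fit versus DMSO.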

A short description of assay [13]: APR_HepG2_MicrotubuleCSK_72hr: Apredica 72-hour HepG2 Assay for Microtubule CSK Stabilty (AID 2282919). The conditions noted are these: HepG2 microtubule cytoskeleton, high-content imaging, actives raise or lower the signal. In short, it runs like this:
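HepG2 human liver cells were dosed for 72 h at ten concentrations from 0.39 to 200 uM in duplicate (0.5% v/v DMSO final). Fixed, permeabilized cells were immunostained for alpha-tubulin (Cy5) with a Hoechst counterstain and imaged at 20x.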

A short description of assay [14]: APR_HepG2_P-H2AX_24hr: Apredica 24-hour HepG2 Assay for H2AX Phosphorylation (AID 2282920). The settings on record: high-content imaging, actives raise or lower the signal. In short, it runs like this:
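HepG2 cells dosed 24 h at 0.39–200 uM (10 points, duplicate, 0.5% DMSO final). Formaldehyde-fixed and permeabilized, then immunostained for phospho-H2A.x with Hoechst. Fluorescence quantified by high-content imaging, fitted bidirectionally versus DMSO.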

Assay [15] can be described thus: APR_HepG2_StressKinase_72hr: Apredica 72-hour HepG2 Assay for Stress Kinase (AID 2282921). The conditions noted are these: HepG2 stress kinase (phospho-c-Jun) imaging, actives raise or lower the signal. Summed up:
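Fluorescence intensity of Cy3-tagged anti-phospho-c-Jun antibody, quantified per cell from Hoechst-defined nuclei across six images per well, served as the read-out following 72 h exposure (0.39–200 uM, 0.5% v/v DMSO).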

Assay [16] is described as follows: APR_HepG2_StressKinase_24hr: Apredica 24-hour HepG2 Assay for Stress Kinase (AID 2282922). The conditions noted are these: HepG2 stress kinase (phospho-c-Jun) imaging, actives raise or lower the signal. In short, it runs like this: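 HepG2 cells exposed 24 hr to compound at 0.39–200 uM (10 concentrations, duplicate), 0.5% v/v DMSO final. Fixed in 3.7% formaldehyde, permeabilized with Triton X-100, immunolabeled for phospho-c-Jun with Hoechst 33342; HCS fluorescence imaging, bidirectional fit versus DMSO.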

The nature of assay [17]: APR_HepG2_MitoMass_72hr: Apredica 72-hour HepG2 Assay for Mitochondrial Mass (AID 2282924).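 Further: MitoTracker Red CMXRos stain intensity per cell imaged as mitochondrial mass.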 The conditions noted are these: high-content imaging, actives raise or lower the signal. In short, it runs like this: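 HepG2 cells were exposed for 72 hr to compounds at 0.39–200 uM (ten concentrations, duplicate, 0.5% v/v DMSO final). Live cells were stained with 250 nM MitoTracker Red CMXRos for 30 min, then fixed in 3.7% formaldehyde and imaged by HCS fluorescence.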

The nature of assay [18]: APR_HepG2_NuclearSize_72hr: Apredica 72-hour HepG2 Assay for Nuclear Size (AID 2282925). The conditions noted are these: high-content imaging, actives raise or lower the signal. Summed up:
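HepG2 cells were exposed to compounds at ten concentrations from 0.39 to 200 uM (duplicate, 0.5% DMSO final) for 72 hr. After fixation in 3.7% formaldehyde, nuclei were stained with Hoechst 33342 (2 ug/mL) and imaged at 20x.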

The nature of assay [19]: APR_HepG2_p53Act_24hr: Apredica 24-hour HepG2 Assay for p53 Activation (AID 2282913).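 Further: p53 protein immunofluorescence averaged per cell in HepG2 with Hoechst nuclei.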 The settings on record: high-content imaging, actives raise or lower the signal. In short, it runs like this:
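HepG2 cells exposed 24 h to compounds at 0.39–200 uM in duplicate, 0.5% v/v DMSO final; fixed, permeabilized, stained with anti-p53 antibody and Hoechst 33342; fluorescence imaging; bidirectional curve fit versus DMSO.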

A short description of assay [20]: APR_HepG2_p53Act_72hr: Apredica 72-hour HepG2 Assay for p53 Activation (AID 2282923).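 Further: average cellular p53 protein immunofluorescence intensity in HepG2 cells.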 The settings on record: high-content imaging, actives raise or lower the signal. In short, it runs like this:
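HepG2 monolayers receive test compounds in duplicate at ten concentrations (0.39 through 200 uM) for 72 hr. They are then formaldehyde-fixed, antibody-labelled for p53, Hoechst-stained and imaged, with activity fitted bidirectionally versus DMSO.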

What is called AC50 is the concentration giving half of the maximal activity seen.

Molecules are shown by their SMILES. The source made the active and inactive calls. How the source made its calls: active means hit-call score of the fitted dose curve at least 0.9, where 1 is the maximum; inactive means score below 0.9.

As to `O=[N+]([O-])C(Br)(CO)CO`, the AC50 in assay [1] was 116 µM (active); in assay [3] it was 25.6 µM (active); in [6] it was 84.6 µM (active); in assay [9] it was 35.5 µM (active); in assay [18] it was 163 µM (active). Further, the outcome in assay [2], in [4], in assay [5], in assay [7], in assay [8] and in assay [10] was inactive. Further, the result in assay [11], in assay [12], in assay [13], in assay [14], in assay [15] and in [16] was inactive. The outcome in assay [17] was inactive.

Turning to `COC(=O)c1ccccc1N`, the compound was called inactive in assay [2], in assay [3], in assay [4], in [5], in assay [6] and in assay [7]. The compound was classed as inactive in [19], in assay [8], in assay [9], in assay [10], in assay [11] and in assay [12]. Moreover, the call in assay [13], in assay [14], in [15], in [16], in assay [20] and in assay [17] was inactive. Moreover, the result in assay [18] was inactive.

With `O=[N+]([O-])c1ccc(Oc2ccc(Cl)cc2Cl)cc1`, the compound was classed as inactive in assay [1], in assay [2], in assay [4], in assay [5], in assay [6] and in assay [7]. Further, the call in [19], in [8], in assay [10], in assay [11], in assay [13] and in assay [14] was inactive. The compound was called inactive in [15], in assay [16], in assay [20], in assay [17] and in [18]. Also, the concentration at half-maximal activity (AC50) was 80.8 µM (active) in assay [3], 89.7 µM (active) in [9] and 71 µM (active) in assay [12].

For `c1ccc(C2CO2)cc1` (centres undefined), the compound was called inactive in [2], in [3], in assay [4], in assay [5], in assay [6] and in assay [7]. For the same compound, the call in [19], in assay [8], in [9], in assay [10], in [11] and in [12] was inactive. Also, the result in assay [13], in assay [14], in [15], in [16], in [20] and in assay [17] was inactive. Also, the compound was called inactive in assay [18].

Take `CCCSC(=O)N(CCC)CCC`: the call in [2], in assay [3], in [4], in assay [5], in assay [6] and in assay [7] was inactive. In addition, the call in assay [19], in assay [8], in assay [9], in assay [10], in assay [11] and in assay [12] was inactive. Also, the result in assay [13], in assay [14], in [15], in [16], in assay [20] and in assay [17] was inactive. Further, the compound was classed as inactive in assay [18].

For `Nc1ccc(Cl)cc1N`, the compound was classed as inactive in [2], in assay [3], in assay [4], in [5], in assay [6] and in [7]. Also, the compound was classed as inactive in [11], in [15], in assay [16], in assay [17] and in assay [18]. Also, the AC50 in assay [19] is 0.944 µM (active); in [8], 1.46 µM (active); in [9], 1.1 µM (active); in assay [10], 5.9 µM (active); in [12], 2.4 µM (active); in [13], 3.83 µM (active). The AC50 in [14] was 1.2 µM (active); in assay [20], 3.54 µM (active).
